In PubChem BioAssay:
Some of the results follow. Calls of active or inactive are those of the source.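 Rule for the calls, unless noted: active = membrane potential signal moved up or down beyond 5 SD of buffer control wells, in both duplicate plates, actives on both sides; inactive = the rest.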

Test system: not listed separately
Experiment: membrane potential response modulators in host HEK293 cells – cell-based, second counter-screen, parental HEK293, membrane potential dye, counter-screen for TRPC6 modulator project, confirmation (AID 488926;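 active = membrane potential signal drops by more than 5 SD from the mean control signal, in both duplicate plates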;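 for inhibition: plate controls were acetylcholine ECmax control wells for no effect and buffer only wells for full effect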)
Conditions: parental HEK293, membrane potential dye fluorescence, at 10 µM, after compound, maximal acetylcholine stimulation; stronger effect = higher value

Compound	outcome	inhibition
Cc1cccc(NC(=S)NCCN(C2CCCCC2)C2CCCC2)c1	inactive	
Cc1cc(N2CCN(S(=O)(=O)c3ccc(C)c(C)c3)CC2)c2ccccc2n1	inactive	
N=c1c2c3c(sc2ncn1CCCN1CCOCC1)CCCCC3	inactive	
CCCCc1nc(NCCN)c(C#N)c2c1CSC(C)(C)C2	inactive	
OCCC1CN(Cc2ccc3nsnc3c2)CCN1C1CCCCC1 (stereo not given)	inactive	
CCN(CC)S(=O)(=O)c1ccc(N2CC(C(=O)NCc3cccnc3)CC2=O)cc1 (stereo not given)	inactive	
Nc1ccc(C(=O)N2CCN(S(=O)(=O)c3ccc(Cl)cc3)CC2)cc1[N+](=O)[O-]	inactive	
CCC(C)NCCOCCOc1ccc(Br)cc1C (stereo not given)	inactive	
N=c1n(CCc2ccccc2)c2ccccc2n1Cc1ccccc1F	inactive	
Cc1cccn2c(=O)c3cc(C#N)c(=O)n(CCCN4CCOCC4)c3nc12		112% (active)
O=C(CN1CCCCCC1)N1c2ccccc2Sc2ccc(C(F)(F)F)cc21	inactive	
CN1CCN(c2ccc([N+](=O)[O-])c(Sc3nc4ccccc4[nH]3)c2)CC1	inactive	
O=S(=O)(c1cccc(Cn2nnc(-c3ccc(F)cc3)n2)c1)N1CCOCC1	inactive	
Cn1c(/C(C#N)=C2/CCCCCN2)nc2ccccc21	inactive	
CC(C)C(c1nnnn1CCc1ccccc1)N1CCN(C(=O)c2ccco2)CC1 (stereo not given)		85.5% (active)
CCC(C)(C)NC(=O)CN(C(=O)CCC(=O)Nc1nccs1)c1ccc2c(c1)OCO2	inactive	
COc1ccc(-c2nnc(NC(=O)CS(=O)(=O)c3ccc(Cl)cc3)o2)c(OC)c1	inactive	
CCCCN(C)CCCNC(=O)c1cc(-c2cccs2)nc2ccccc12	inactive	
Cc1ccc(NC(=S)N(CCCN2CCCC2)Cc2cccn2Cc2ccc(Cl)cc2)cc1	inactive	
O=C(c1ccc(-n2cnnn2)cc1)N1CCN(C(c2ccccc2)c2ccccc2)CC1		71% (active)

Compound	outcome	inhibition
CC(=O)Nc1ccc(NC(=O)CN2CCCC(C)C2)c(Cl)c1 (stereo not given)	inactive	
CCCN(CCc1ccccc1)C1CCc2c(O)cccc2C1 (stereo not given)	inactive	
Cc1cc(C)c2nc3nc(C)cc(C)c3c(N)c2c1		76.5% (active)
CCN(CC)CCNc1nc(-c2ccc(OC(F)F)cc2)c(C)s1	inactive	
CCOc1nc(NCCN2CCOCC2)nc(Nc2ccc(C)cc2)n1	inactive	
CCOc1ccc(/C(O)=C2/C(=O)C(=O)N(Cc3cccnc3)C2c2ccc(N(C)C)cc2)c(C)c1 (stereo not given)	inactive	
O=C1CN(C(=O)c2ccccc2F)C(c2ccc(F)cc2)c2cc(F)ccc2N1 (stereo not given)	inactive	
Cc1nc(C(=O)NCc2ccccc2)sc1C1(C)CC(c2cccnc2)=NO1 (stereo not given)		97.5% (active)
CCOC(=O)c1sc2nc(CSCC(=O)OCc3ccc(C(=O)OC)o3)[nH]c(=O)c2c1C	inactive	
c1ccc(C2CNCc3c2ccc2ccccc32)cc1 (stereo not given)	inactive	
COc1ccc(Br)cc1/C=N/n1c(C)nnc1C	inactive	
Clc1ccc(-n2nnnc2-c2cnc(-c3ccccn3)nc2-c2cccs2)cc1	inactive	
Cc1ccc2c(c1)C1CN(C)CCC1N2C(=S)Nc1ccc(Cl)cc1Cl (stereo not given)	inactive	
COC(=O)c1c(NC(=O)c2ccc(S(=O)(=O)N3CCOCC3)cc2)sc2c1CCN(C(C)C)C2	inactive	
Cc1c(CCOC(=O)CC23CC4CC(CC(C)(C4)C2)C3)sc[n+]1Cc1ccc([N+](=O)[O-])cc1	inactive	
CCc1ccc(OCC(=O)N(Cc2ccccc2)C2CCS(=O)(=O)C2)cc1 (stereo not given)	inactive	
COC(=O)c1ccccc1NC(=O)C1CCN(S(=O)(=O)c2cc(OC)ccc2OC)CC1	inactive	
CC(C)(C)Nc1nc(-c2ccccn2)nc2ccccc12		77% (active)
CCCc1cc(=O)oc2c(C)c(O)c(CN3CCCCC3)cc12	inactive	
CCCCN(CCCC)CC(O)Cn1c2ccccc2c(=O)c2ccccc21 (stereo not given)	inactive	

Test system: Transient receptor potential cation channel subfamily C member 4 (mouse)
Experiment: off-target membrane potential effects via mouse TRPC4 – cell-based, HEK293 TRPC4/mu-opioid, membrane potential dye, selectivity assay for TRPC6 modulator project, confirmation (AID 488927);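 for percent change from control (negative = decrease, positive = increase): plate controls were assay buffer wells for no effect and DAMGO maximal-effect wells for full effect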
Conditions: membrane potential fluorescence, at 10 µM

Compound	percent change from control (negative = decrease, positive = increase)	outcome
Cc1cccc(NC(=S)NCCN(C2CCCCC2)C2CCCC2)c1	24.5% (active)	
Cc1cc(N2CCN(S(=O)(=O)c3ccc(C)c(C)c3)CC2)c2ccccc2n1	-10.5% (active)	
N=c1c2c3c(sc2ncn1CCCN1CCOCC1)CCCCC3		inactive
CCCCc1nc(NCCN)c(C#N)c2c1CSC(C)(C)C2		inactive
OCCC1CN(Cc2ccc3nsnc3c2)CCN1C1CCCCC1 (stereo not given)	18% (active)	
CCN(CC)S(=O)(=O)c1ccc(N2CC(C(=O)NCc3cccnc3)CC2=O)cc1 (stereo not given)		inactive
Nc1ccc(C(=O)N2CCN(S(=O)(=O)c3ccc(Cl)cc3)CC2)cc1[N+](=O)[O-]		inactive
CCC(C)NCCOCCOc1ccc(Br)cc1C (stereo not given)	21% (active)	
N=c1n(CCc2ccccc2)c2ccccc2n1Cc1ccccc1F	20.5% (active)	
Cc1cccn2c(=O)c3cc(C#N)c(=O)n(CCCN4CCOCC4)c3nc12	-54% (active)	
O=C(CN1CCCCCC1)N1c2ccccc2Sc2ccc(C(F)(F)F)cc21	18.5% (active)	
CN1CCN(c2ccc([N+](=O)[O-])c(Sc3nc4ccccc4[nH]3)c2)CC1	-14.5% (active)	
O=S(=O)(c1cccc(Cn2nnc(-c3ccc(F)cc3)n2)c1)N1CCOCC1		inactive
Cn1c(/C(C#N)=C2/CCCCCN2)nc2ccccc21		inactive
CC(C)C(c1nnnn1CCc1ccccc1)N1CCN(C(=O)c2ccco2)CC1 (stereo not given)	27.5% (active)	
CCC(C)(C)NC(=O)CN(C(=O)CCC(=O)Nc1nccs1)c1ccc2c(c1)OCO2		inactive
COc1ccc(-c2nnc(NC(=O)CS(=O)(=O)c3ccc(Cl)cc3)o2)c(OC)c1		inactive
CCCCN(C)CCCNC(=O)c1cc(-c2cccs2)nc2ccccc12	-13% (active)	
Cc1ccc(NC(=S)N(CCCN2CCCC2)Cc2cccn2Cc2ccc(Cl)cc2)cc1		inactive
O=C(c1ccc(-n2cnnn2)cc1)N1CCN(C(c2ccccc2)c2ccccc2)CC1	18.5% (active)	

Compound	percent change from control (negative = decrease, positive = increase)	outcome
CC(=O)Nc1ccc(NC(=O)CN2CCCC(C)C2)c(Cl)c1 (stereo not given)		inactive
CCCN(CCc1ccccc1)C1CCc2c(O)cccc2C1 (stereo not given)	45.5% (active)	
Cc1cc(C)c2nc3nc(C)cc(C)c3c(N)c2c1	-31% (active)	
CCN(CC)CCNc1nc(-c2ccc(OC(F)F)cc2)c(C)s1		inactive
CCOc1nc(NCCN2CCOCC2)nc(Nc2ccc(C)cc2)n1	15% (active)	
CCOc1ccc(/C(O)=C2/C(=O)C(=O)N(Cc3cccnc3)C2c2ccc(N(C)C)cc2)c(C)c1 (stereo not given)		inactive
O=C1CN(C(=O)c2ccccc2F)C(c2ccc(F)cc2)c2cc(F)ccc2N1 (stereo not given)	26.5% (active)	
Cc1nc(C(=O)NCc2ccccc2)sc1C1(C)CC(c2cccnc2)=NO1 (stereo not given)		inactive
CCOC(=O)c1sc2nc(CSCC(=O)OCc3ccc(C(=O)OC)o3)[nH]c(=O)c2c1C		inactive
c1ccc(C2CNCc3c2ccc2ccccc32)cc1 (stereo not given)		inactive
COc1ccc(Br)cc1/C=N/n1c(C)nnc1C	10% (active)	
Clc1ccc(-n2nnnc2-c2cnc(-c3ccccn3)nc2-c2cccs2)cc1	19.5% (active)	
Cc1ccc2c(c1)C1CN(C)CCC1N2C(=S)Nc1ccc(Cl)cc1Cl (stereo not given)	-10% (active)	
COC(=O)c1c(NC(=O)c2ccc(S(=O)(=O)N3CCOCC3)cc2)sc2c1CCN(C(C)C)C2	-33% (active)	
Cc1c(CCOC(=O)CC23CC4CC(CC(C)(C4)C2)C3)sc[n+]1Cc1ccc([N+](=O)[O-])cc1	-29.5% (active)	
CCc1ccc(OCC(=O)N(Cc2ccccc2)C2CCS(=O)(=O)C2)cc1 (stereo not given)	8.5% (active)	
COC(=O)c1ccccc1NC(=O)C1CCN(S(=O)(=O)c2cc(OC)ccc2OC)CC1	13% (active)	
CC(C)(C)Nc1nc(-c2ccccn2)nc2ccccc12	-58% (active)	
CCCc1cc(=O)oc2c(C)c(O)c(CN3CCCCC3)cc12		inactive
CCCCN(CCCC)CC(O)Cn1c2ccccc2c(=O)c2ccccc21 (stereo not given)		inactive
